Source: PubChem BioAssay
TrxR1 substrate = substrates of rat thioredoxin reductase 1; O89049; purified TrxR1 substrate turnover, NADPH consumption readout; Potency, µM (titrated, usually from 114 µM); hit rate 0.01% among 390,000; further: nearly all actives have a fitted effect of over 50% in size
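Rat TrxR1, dispensed at 90 nM, was prereduced with 400 uM NADPH (final) for 5 min at ~22 deg C, then incubated with compound 15 min before 400 uM selenite. A first-read NADPH fluorescence drop versus no-compound background flagged substrates.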
rTrxR1 inhibitor = blocks rat thioredoxin reductase 1 | AID 588453 | recombinant rTrxR1, NADPH fluorescence consumption, selenite substrate | O89049 | Potency, µM (titrated, usually from 114 µM), hits mostly inhibitors | hit rate 1% among 390,000; further: nearly all actives have a fitted effect of over 65% in size
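Rat TrxR1 (90 nM in the dispensed reagent) was pre-reduced with 400 uM NADPH for 5 min at room temperature, then incubated with compound for 15 min. After 400 uM selenite was added, NADPH fluorescence (Ex 340/Em 450 nm) was followed for 8 min.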
IDH1 R132H inh = inhibitors of human mutant IDH1 R132H; O75874; IDH1-R132H enzyme, NADPH consumption, diaphorase/resazurin fluorescence; Potency, µM (doses to about 76.6 µM), hits mostly inhibitors; hit rate 0.093% among 390,000; further: nearly all actives have a fitted effect of over 65% in size
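IDH1-R132H (0.5 ug/mL) preincubated 30 min with compound, then NADPH (0.016 mM) and alpha-KG (2 mM) added; 80 min at RT, pH 7.5. Remaining NADPH coupled via diaphorase/resazurin to fluorescence (540/590 nm); concentration-response curves normalized to no-enzyme control.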
RGS4 inh = human RGS4 inhibition; Potency, µM (series often up to 114 µM), actives largely listed as inhibitors; AID 504845; Transcreener GDP fluorescence polarization, RGS4-accelerated GTP hydrolysis; hit rate 0.039% among 390,000; further: nearly all actives have a fitted effect of over 75% in size
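MLSMR compounds (23 nl, pin-transferred) preincubated 10 min at room temperature with a 500nM (2x) first reagent, then RGS4 at 900nM (2x) plus Transcreener GDP mix added; fluorescence polarization (620/688 nm) read before and after 90 min at 30 °C.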
Eya2 phos inh = blocks the phosphatase activity of human Eya2; O00167; recombinant Eya2, OMFP fluorescence dephosphorylation (OMFP is methylfluorescein phosphate); Potency, µM (highest dose often 76.9 µM), most hits filed as inhibitors; hit rate 0.006% among 330,000
Target sequence (O00167 whole entry, looked up): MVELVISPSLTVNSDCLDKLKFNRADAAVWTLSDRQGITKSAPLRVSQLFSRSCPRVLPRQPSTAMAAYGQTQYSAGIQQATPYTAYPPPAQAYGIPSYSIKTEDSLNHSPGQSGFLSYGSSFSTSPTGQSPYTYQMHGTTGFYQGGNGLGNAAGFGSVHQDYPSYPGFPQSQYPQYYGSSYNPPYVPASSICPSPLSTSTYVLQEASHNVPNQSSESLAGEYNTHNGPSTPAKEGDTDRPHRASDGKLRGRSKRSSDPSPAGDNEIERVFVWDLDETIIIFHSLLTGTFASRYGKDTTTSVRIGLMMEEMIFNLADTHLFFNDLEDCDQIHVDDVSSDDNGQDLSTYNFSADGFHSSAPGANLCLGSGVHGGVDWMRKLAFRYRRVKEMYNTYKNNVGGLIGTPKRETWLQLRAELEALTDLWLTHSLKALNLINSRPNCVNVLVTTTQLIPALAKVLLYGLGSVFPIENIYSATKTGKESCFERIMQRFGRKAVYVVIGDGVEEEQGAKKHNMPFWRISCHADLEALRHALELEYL
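Eya2 (0.2 uM) preincubated 10 min at ambient with compound, then OMFP substrate added at 50 uM; 10 min reaction in 50 mM HEPES pH 7.5, 50 mM NaCl, 5 uM MgCl2, 0.05% BSA, 1 mM DTT. Fluorescence read at Ex 485/Em 525 nm.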
Each line names hits and unclear results; the compound was inactive in the other large screens; ! = a repeat was not active. An excerpt weighted towards active compounds, which were near 1.1% of everything screened. The call rests on the fitted dose curve; in most records, active means well fitted curve in the direction sought with a large enough effect; inconclusive means small, poorly fitted or top-dose-only effect, or another doubt; inactive means no such curve, though single readings can be large; an effect the other way counts as inactive or inconclusive.

CN(CC(=O)Nc1ccccc1Br)C(=O)C(Cc1ccccc1)NC(=O)c1ccccc1 (stereo unspecified)	none
CCOc1ccc(OCC)c(NC(=O)C2CCCN(C(=O)c3ccc(Cl)cc3)C2)c1 (stereo unspecified)	none
O=C1/C(=C/N(C(=O)c2ccco2)c2ccc(Br)cc2)Sc2ccccc21	rTrxR1 inhibitor 14µM, RGS4 inh inconclusive
Cc1ccc(/C=C2/C(=O)N(c3ccccc3)C(=S)N2C)o1	rTrxR1 inhibitor 20µM, RGS4 inh inconclusive
COC(=O)CC1C(=O)NC2CCCCC2N1C(=O)CCl (stereo unspecified)	rTrxR1 inhibitor 20µM
COc1cccc(CC(=O)OCC(=O)N(C)CC(=O)Nc2ccccc2Cl)c1	none
O=C(O)c1ccc(NC2=C(n3nnc4ccccc43)C(=O)c3ccccc3C2=O)cc1	rTrxR1 inhibitor 7.1µM
O=C(Cn1c(=O)[nH]n(-c2ccccc2)c1=O)N1CCCc2ccccc21	none
O=[N+]([O-])c1ccc(/C=C2\CCC(C3=CCCC3)=C2N2CCOCC2)cc1	rTrxR1 inhibitor 40µM
O=C(NCC1CCCO1)c1nn2c(C(F)(F)F)cc(-c3ccc(Br)o3)nc2c1Br (stereo unspecified)	rTrxR1 inhibitor 14µM
CCN1CCN(c2cc(C)c3cc(NC(=S)N4CCCC(C)C4)ccc3n2)CC1 (stereo unspecified)	none
CCCC1C2CN(C(C)=O)CC=C2C(C#N)=C(N)C1(C#N)C#N (stereo unspecified)	none
CC1(C)CC(=O)C=C(OC(=O)c2ccc(Cl)cc2)C1	rTrxR1 inhibitor 4.5µM
CCOC(=O)C(=O)N1CCC(Cc2ccccc2)CC1	none
COc1cc2c(cc1OC)C(COc1cc(C)cc(C)c1)N(C(=O)c1ccc(S(=O)(=O)N3CCCC3)cc1)CC2 (stereo unspecified)	none (no result: Eya2 phos inh)
Cc1noc(/C=C/c2ccco2)c1S(=O)(=O)N1CCC(C(=O)N(C)Cc2ccccc2)CC1	rTrxR1 inhibitor 70.8µM
COc1cc(C2Nc3cccc4cccc(c34)N2)cc(OC)c1O	rTrxR1 inhibitor 16µM
Cc1cc(C)nc(/N=C(\N)N2CCCCC2)n1	none
O=C(O)c1ccccc1-c1ccc(/C=C2\SC(=O)N(c3ccccc3)C2=O)o1	none
CC(=O)Nc1ccc(-c2cn3ccsc3n2)cc1	none
O=[N+]([O-])c1ccc2c(c1)S(=O)(=O)C=C2	rTrxR1 inhibitor 2.12µM, RGS4 inh 21.2µM (no result: IDH1 R132H inh)
CCCCNS(=O)(=O)c1ccc(NC(=O)C2c3ccccc3Oc3ccccc32)cc1	none
O=C(OCn1ncc(Cl)c(Cl)c1=O)c1cccc(C(F)(F)F)c1	rTrxR1 inhibitor 16µM
CCCCCCCC/C=C\CCCCCCCCOC[C@H](COP(=O)([O-])OCC[N+](C)(C)C)OC(C)=O	none (no result: TrxR1 substrate, rTrxR1 inhibitor, IDH1 R132H inh, Eya2 phos inh)
Nc1c(N(CCO)C(=O)/C=C/c2ccco2)c(=O)[nH]c(=O)n1Cc1ccccc1	rTrxR1 inhibitor 20µM
CCOc1ccc2nc(N3CCN(C(=O)CS(=O)(=O)c4ccc(F)cc4)CC3)sc2c1	none (no result: Eya2 phos inh)
COc1cccc(-c2nc(CS(=O)CC(=O)NC(C)CCc3ccccc3)c(C)o2)c1 (stereo unspecified)	rTrxR1 inhibitor 28µM
CCCn1c(=O)c2[nH]c(-c3ccc(S(=O)(=O)O)cc3)nc2n(CCC)c1=O	rTrxR1 inhibitor 22µM!
COc1cccc2cc(-c3nnc(Nc4c(F)cccc4F)s3)c(=O)oc12	none (no result: Eya2 phos inh)
COc1cc(C2Nc3cccc4cccc(c34)N2)ccc1OC(C)=O	rTrxR1 inhibitor 10µM
Cc1ccc(C(=O)N/C(=C\c2ccc(-c3ccccc3[N+](=O)[O-])o2)C(=O)NCCN(C)C)cc1	rTrxR1 inhibitor 14µM
O=C(NC1CCCC1)C(c1ccc(F)cc1)N(Cc1ccc(Cl)cc1)C(=O)CCl (stereo unspecified)	rTrxR1 inhibitor inconclusive
O=C(CSc1nc2ccccc2c(=O)[nH]1)Nc1ccc([N+](=O)[O-])cc1	none
